A short description of experiment [1]: AP1 Signaling Pathway (AID 357).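 Also: ME-180 reporter cells stimulated with EGF at its EC50 level; % is scaled to controls: 0 for no effect and ±100 for the full control effect.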 To be noted: ME-180 AP-1-bla reporter, EGF-induced, beta-lactamase ratio, 5 h; at 7.69 µM (top of the series) unless noted. In outline:
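In this screen, ME-180 cells in Opti-MEM with 0.5% dialyzed FBS received EC50 EGF and compound titrations for 5 h. AP-1 reporter beta-lactamase was detected via CCF4 ratio, giving AC50 for positive and negative modulators.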

The target of experiment [2] is Cytochrome P450 1A2 (Homo sapiens) (UniProt P05177). Briefly: p450-cyp1a2 (AID 410; calls by dose curve; also: potency is read from the fitted curve at half-maximal effect). Put shortly:
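Inhibition was calculated relative to 57 uM furafylline (full inhibition). The reaction used human CYP1A2 at 20nM with Luciferin-ME at its Km, 100uM, driven by an NADPH-regenerating system for 60 min at room temperature.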

Experiment [3] is described as follows: NFAT Signaling Pathway (AID 444).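 Also: carbachol stimulus at about its EC50 of 1 µM final; % is scaled to controls: 0 for no effect and ±100 for the full control effect.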 Conditions: Jurkat NFAT-bla M1, carbachol, beta-lactamase ratio, 5 h; at 7.69 µM (top of the series) unless noted. Put shortly:
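Read-out: CCF4 FRET ratio (460 nm/530 nm) after 1 h RT dye loading, used for %activity and AC50 from titration series. Cells: Jurkat NFAT-β-lactamase/M1 line, treated with compound plus 1 uM carbachol for 5 h, 37 °C.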

A short description of experiment [4]: Stat Signaling Pathway (AID 446).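 Also: ME-180 cervical cancer cells given 40 pM IL-6 alongside compound; SIE-controlled beta-lactamase reporter measured as 460/530 nm FRET emission ratio; % is scaled to controls: 0 for no effect and ±100 for the full control effect.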 Conditions: ME-180 (cervical carcinoma) SIE beta-lactamase reporter, IL-6 stimulated, 5 h; at 7.69 µM (top of the series) unless noted. In outline:
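ME-180 cells carrying a SIE-driven beta-lactamase reporter are stimulated with 40 pM IL-6 for 5 h at 37C in the presence of compound. The 460/530 nm FRET substrate ratio is read after 2.5 h at RT. Data are normalised to 300 pM IL-6 and to 125 nM JAK inhibitor controls.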

Experiment [5] concerns the target Glucocorticoid receptor (Homo sapiens) (UniProt P04150). Description: GR-GFP Redistribution (AID 450;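 active = compounds whose dose series gives a full or clear partial fitted curve of increased nuclear translocation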; also: potency is read from the fitted curve at half-maximal effect). Conditions: U2OS GR-GFP nuclear translocation, laser cytometry, 2 h.
Experiment [6] shares this target. Description: GR-EFC Redistribution (AID 451; calls by dose curve; also: potency is read from the fitted curve at half-maximal effect). To be noted: CHO-K1 GR-EFC translocation, beta-gal luminescence, 2 h. Put shortly: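 Translocation of GR-ED fusion to nuclear EA restores b-gal, read by luminescence after 1 h room-temperature detection. Engineered CHO-K1 biosensor cells, 1,000/well, exposed 2 h at 37 C to titrations up to 46 uM final.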
The target in experiment [7] is Mitogen-activated protein kinase 10 (Mus musculus) (UniProt Q61831). Description: JNK3 AlphaScreen Assay (AID 530).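 Also: kinase came from lysate of stimulated human HepG2 cells; signal reports phosphorylation of biotinylated GST-cJun 1-79 at Ser73 with 10 µM ATP; % is scaled to controls: 0 for no effect and ±100 for the full control effect.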 In outline: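 Room-temperature AlphaScreen kinase assay; pre-activated HepG2 lysate as JNK3 source, biotin-GST-cJun(1-79) substrate, 10 uM ATP, compound 15 min preincubation.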
(Bead proximity is the source of the signal in Alpha formats.)

Experiment [8] addresses 3',5'-cyclic-AMP phosphodiesterase 4B (Homo sapiens) (UniProt Q07343). Briefly: qHTS Assay for Inhibitors of PDE-IV (AID 607; active = well fitted activation curve with a large enough effect in the main read-out, with a control signal flat, not every such curve was filed as active; also: % of control where 0% means no effect). In outline: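 HEK293 ACTOne cells with CNG channel (1000/well), endogenous PDE4; membrane potential dye, compounds up to 22.9 uM final. Fluorescence Ex 535/Em 590; RO 20-1724 (100 uM final) as reference.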
(In general: qHTS replaces the single test concentration by a dilution series.)

Experiment [9] has as its target Dual specificity protein kinase CLK4 (Homo sapiens) (UniProt Q9HAZ1). Briefly: qHTS Assay for Inhibitors of CDC-like Kinase 4 (ADP-FP Assay) (AID 1795; active = well fitted curve in the direction sought with a large enough effect; an effect the other way counts as inactive or inconclusive; also: nearly all actives have a fitted effect of over 60% in size; also: potency is read from the fitted curve at half-maximal effect). In outline: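 Inhibition of ADP formation by 6.25 nM Clk4 is measured using 1 uM ATP and 100 uM RS repeat peptide over one hour. Produced ADP displaces a fluorescent tracer from antibody, lowering polarization.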

Experiment [10] has as its target Ubiquitin carboxyl-terminal hydrolase 1 (Homo sapiens) (UniProt O94782). Description: Inhibitors of USP1/UAF1: Pilot qHTS (AID 504865; active = well fitted curve in the direction sought with a large enough effect; an effect the other way counts as inactive or inconclusive;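 also: rhodamine fluorescence freed from ubiquitin-rhodamine substrate followed over time; top concentration of the series differs between compounds; % is scaled to controls: 0 for no effect and ±100 for the full control effect; nearly all actives have a fitted effect of over 35% in size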). Put shortly:
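Kinetic fluorescence assay: 1nM USP1/UAF1, 15 min compound preincubation, then 150nM Ub-Rho; 480/540 nm.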

Experiment [11] is described as follows: Primary qHTS for small molecule stabilizers of the endoplasmic reticulum resident proteome: Secreted ER Calcium Modulated Protein (SERCaMP) assay (AID 1508630; active = well fitted curve in the direction sought with a large enough effect; an effect the other way counts as inactive or inconclusive; also: % is scaled to controls: 0 for no effect and ±100 for the full control effect). In outline: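 GLuc-SERCaMP-expressing SH-SY5Y cells, pretreated 16 h with compound, are challenged with thapsigargin to empty ER calcium stores; after 4 h, coelenterazine is added directly to the medium and luminescence is imaged.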

Experiment [12] concerns the target Lysosomal acid glucosylceramidase (Homo sapiens) (UniProt P04062). Briefly: Glucocerebrosidase-p2 (AID 348; in the data active = potency below about 10 µM; also: potency is read from the fitted curve at half-maximal effect). To be noted: purified GBA, blue fluorogenic substrate, 40 min. Put shortly:
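Compounds titrated from 0.6 nM upwards against 0.2 nM enzyme in pH 5.9 citric acid/KH2PO4, taurocholate, tween-20; blue fluorogenic substrate 80 uM, 40 min room temperature, stopped and read Ex 365/Em 440 for AC50.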

The target of experiment [13] is Cytochrome P450 3A4 (Homo sapiens) (UniProt P08684). Description: qHTS Assay for Inhibitors and Substrates of Cytochrome P450 3A4 (AID 884; active = well fitted curve in the direction sought with a large enough effect; an effect the other way counts as inactive or inconclusive; also: potency is read from the fitted curve at half-maximal effect; nearly all actives have a fitted effect of over 50% in size). In outline: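 20 nM human CYP3A4 with 25 uM Luciferin-PPXE (at KM) in 200 mM KPO4, preincubated 10 min with compound; NADPH regeneration started a 60 min RT reaction. Luciferin detected by luminescence, normalized to 57 uM ketoconazole as full inhibition.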

The target is the same in experiment [14]. Briefly: qHTS Assay for Activators of Cytochrome P450 3A4 (AID 885; active = well fitted curve in the direction sought with a large enough effect; an effect the other way counts as inactive or inconclusive; also: nearly all actives have a fitted effect of over 65% in size). In outline:
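Human CYP3A4 (20 nM) with Luciferin-PPXE at 25 uM (its KM) in 200 mM KPO4; 10 min compound preincubation, then NADPH regeneration and 60 min reaction at RT. Luciferin read by luminescence; normalized to 57 uM ketoconazole full inhibition.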

The target in experiment [15] is Cytochrome P450 2C19 (Homo sapiens) (UniProt P33261). Description: qHTS Assay for Inhibitors and Substrates of Cytochrome P450 2C19 (AID 899; active = well fitted curve in the direction sought with a large enough effect; an effect the other way counts as inactive or inconclusive; also: potency is read from the fitted curve at half-maximal effect; nearly all actives have a fitted effect of over 60% in size). In outline:
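5nM enzyme + 10uM Luciferin-H EGE (=KM), 50mM KPO4; cpd pin-transferred, 10 min 37C; NADPH regen, 60 min 37C; stopped w/ luciferin detection reagent, 20 min; luminescence. Normalized to 57uM ketoconazole (AC100).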

Experiment [16] addresses Cytochrome P450 2C9 (Homo sapiens) (UniProt P11712). Description: qHTS Assay for Inhibitors and Substrates of Cytochrome P450 2C9 (AID 883; active = well fitted curve in the direction sought with a large enough effect; an effect the other way counts as inactive or inconclusive; also: potency is read from the fitted curve at half-maximal effect; nearly all actives have a fitted effect of over 60% in size). In outline: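 Inhibition of CYP2C9 is scored as loss of luminescence, with 57uM sulphaphenazole defining 100% inhibition. Substrate Luciferin-H is used at 100uM, equal to its KM; enzyme at 10nM in 25mM KPO4, 60 min at 37C with NADPH regeneration.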

A number with no mark means an inactive call. Results filed as inconclusive are left out. Active and inactive are the calls of the source. Unless noted, calls follow the shape of the dose curve; as a rule, active = well fitted curve in either direction with a large enough effect (not every such curve was filed as active); inconclusive = small, poorly fitted or top-dose-only effect, or another doubt; inactive = flat fitted curve, though single readings scatter. A value given as a limit tells only on which side of the number the result lay.

Chain of Glucocorticoid receptor (Homo sapiens) (P04150 whole entry, looked up, the tested form may be a part): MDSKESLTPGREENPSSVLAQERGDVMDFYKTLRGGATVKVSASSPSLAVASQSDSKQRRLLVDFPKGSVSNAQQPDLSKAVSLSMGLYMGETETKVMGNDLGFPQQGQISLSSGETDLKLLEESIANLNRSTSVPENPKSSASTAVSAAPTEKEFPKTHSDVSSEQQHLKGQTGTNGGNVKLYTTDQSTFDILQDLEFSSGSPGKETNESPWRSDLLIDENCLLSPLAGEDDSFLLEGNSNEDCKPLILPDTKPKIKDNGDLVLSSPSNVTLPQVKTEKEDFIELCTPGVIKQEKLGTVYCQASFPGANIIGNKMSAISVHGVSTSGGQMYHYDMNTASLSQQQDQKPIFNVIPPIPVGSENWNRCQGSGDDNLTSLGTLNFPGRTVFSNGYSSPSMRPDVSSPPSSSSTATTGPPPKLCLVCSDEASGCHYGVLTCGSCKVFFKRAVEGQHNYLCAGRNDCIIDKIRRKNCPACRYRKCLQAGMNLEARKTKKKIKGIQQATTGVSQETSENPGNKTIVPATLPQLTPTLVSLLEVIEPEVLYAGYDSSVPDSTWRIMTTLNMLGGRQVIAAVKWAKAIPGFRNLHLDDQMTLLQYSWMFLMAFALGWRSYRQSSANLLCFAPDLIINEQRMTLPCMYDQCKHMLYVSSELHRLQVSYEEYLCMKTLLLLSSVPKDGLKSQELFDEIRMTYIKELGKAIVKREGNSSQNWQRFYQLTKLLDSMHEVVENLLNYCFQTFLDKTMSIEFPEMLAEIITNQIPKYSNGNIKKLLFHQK
Chain of Cytochrome P450 3A4 (Homo sapiens) (P08684 whole entry, looked up): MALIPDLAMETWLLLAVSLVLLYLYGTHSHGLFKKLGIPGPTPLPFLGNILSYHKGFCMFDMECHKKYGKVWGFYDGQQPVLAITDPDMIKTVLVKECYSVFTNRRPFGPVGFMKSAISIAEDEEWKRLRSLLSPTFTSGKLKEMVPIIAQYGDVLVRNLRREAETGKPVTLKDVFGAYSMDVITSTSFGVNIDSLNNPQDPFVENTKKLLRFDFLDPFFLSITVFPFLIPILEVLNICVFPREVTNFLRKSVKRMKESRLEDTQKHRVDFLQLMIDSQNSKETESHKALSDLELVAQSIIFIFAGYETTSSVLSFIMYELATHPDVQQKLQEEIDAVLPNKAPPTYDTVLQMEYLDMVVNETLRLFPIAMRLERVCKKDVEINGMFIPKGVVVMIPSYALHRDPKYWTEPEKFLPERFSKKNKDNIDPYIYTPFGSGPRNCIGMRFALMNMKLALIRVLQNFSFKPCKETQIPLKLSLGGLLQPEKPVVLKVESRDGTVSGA
Chain of Lysosomal acid glucosylceramidase (Homo sapiens) (P04062 whole entry, looked up): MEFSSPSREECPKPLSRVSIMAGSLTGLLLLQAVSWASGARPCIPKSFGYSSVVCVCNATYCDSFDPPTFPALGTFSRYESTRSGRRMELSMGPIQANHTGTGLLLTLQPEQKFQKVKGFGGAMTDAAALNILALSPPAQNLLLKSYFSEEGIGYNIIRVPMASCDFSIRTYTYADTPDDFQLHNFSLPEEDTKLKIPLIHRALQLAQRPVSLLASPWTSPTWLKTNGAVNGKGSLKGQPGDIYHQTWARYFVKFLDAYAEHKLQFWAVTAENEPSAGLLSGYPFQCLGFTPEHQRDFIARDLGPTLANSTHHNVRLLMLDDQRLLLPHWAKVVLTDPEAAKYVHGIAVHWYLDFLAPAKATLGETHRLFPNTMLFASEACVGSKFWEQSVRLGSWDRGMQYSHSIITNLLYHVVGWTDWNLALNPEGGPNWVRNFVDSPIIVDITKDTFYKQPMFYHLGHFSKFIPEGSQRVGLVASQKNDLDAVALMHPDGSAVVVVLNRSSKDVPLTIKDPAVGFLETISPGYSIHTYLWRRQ
Chain of Dual specificity protein kinase CLK4 (Homo sapiens) (Q9HAZ1 whole entry, looked up): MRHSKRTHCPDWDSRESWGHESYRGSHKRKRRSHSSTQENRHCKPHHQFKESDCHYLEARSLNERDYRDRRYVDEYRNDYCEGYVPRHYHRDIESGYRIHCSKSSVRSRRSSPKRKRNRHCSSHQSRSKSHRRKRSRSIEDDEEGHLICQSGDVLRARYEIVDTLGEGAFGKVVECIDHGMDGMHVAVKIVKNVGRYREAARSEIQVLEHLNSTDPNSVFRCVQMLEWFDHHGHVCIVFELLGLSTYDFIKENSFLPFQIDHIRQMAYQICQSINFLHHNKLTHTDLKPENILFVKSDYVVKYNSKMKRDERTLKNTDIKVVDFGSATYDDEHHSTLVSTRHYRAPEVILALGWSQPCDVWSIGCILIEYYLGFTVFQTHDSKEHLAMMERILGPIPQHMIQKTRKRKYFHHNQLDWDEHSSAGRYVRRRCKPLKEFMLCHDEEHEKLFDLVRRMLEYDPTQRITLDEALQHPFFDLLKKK
Chain of Cytochrome P450 1A2 (Homo sapiens) (P05177 whole entry, looked up): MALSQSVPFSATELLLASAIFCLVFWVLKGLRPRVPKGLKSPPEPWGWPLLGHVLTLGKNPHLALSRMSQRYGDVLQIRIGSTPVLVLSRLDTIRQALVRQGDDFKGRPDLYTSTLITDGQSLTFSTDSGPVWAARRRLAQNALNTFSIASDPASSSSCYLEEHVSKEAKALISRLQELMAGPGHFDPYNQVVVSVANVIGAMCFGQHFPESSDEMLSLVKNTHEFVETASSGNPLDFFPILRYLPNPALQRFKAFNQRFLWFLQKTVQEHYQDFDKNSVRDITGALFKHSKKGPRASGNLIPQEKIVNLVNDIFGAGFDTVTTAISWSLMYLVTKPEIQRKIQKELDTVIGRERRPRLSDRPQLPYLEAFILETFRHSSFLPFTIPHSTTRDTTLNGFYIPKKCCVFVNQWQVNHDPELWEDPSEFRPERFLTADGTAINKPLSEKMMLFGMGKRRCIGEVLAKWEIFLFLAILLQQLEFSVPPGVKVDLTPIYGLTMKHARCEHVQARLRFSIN
Chain of 3',5'-cyclic-AMP phosphodiesterase 4B (Homo sapiens) (Q07343 whole entry, looked up): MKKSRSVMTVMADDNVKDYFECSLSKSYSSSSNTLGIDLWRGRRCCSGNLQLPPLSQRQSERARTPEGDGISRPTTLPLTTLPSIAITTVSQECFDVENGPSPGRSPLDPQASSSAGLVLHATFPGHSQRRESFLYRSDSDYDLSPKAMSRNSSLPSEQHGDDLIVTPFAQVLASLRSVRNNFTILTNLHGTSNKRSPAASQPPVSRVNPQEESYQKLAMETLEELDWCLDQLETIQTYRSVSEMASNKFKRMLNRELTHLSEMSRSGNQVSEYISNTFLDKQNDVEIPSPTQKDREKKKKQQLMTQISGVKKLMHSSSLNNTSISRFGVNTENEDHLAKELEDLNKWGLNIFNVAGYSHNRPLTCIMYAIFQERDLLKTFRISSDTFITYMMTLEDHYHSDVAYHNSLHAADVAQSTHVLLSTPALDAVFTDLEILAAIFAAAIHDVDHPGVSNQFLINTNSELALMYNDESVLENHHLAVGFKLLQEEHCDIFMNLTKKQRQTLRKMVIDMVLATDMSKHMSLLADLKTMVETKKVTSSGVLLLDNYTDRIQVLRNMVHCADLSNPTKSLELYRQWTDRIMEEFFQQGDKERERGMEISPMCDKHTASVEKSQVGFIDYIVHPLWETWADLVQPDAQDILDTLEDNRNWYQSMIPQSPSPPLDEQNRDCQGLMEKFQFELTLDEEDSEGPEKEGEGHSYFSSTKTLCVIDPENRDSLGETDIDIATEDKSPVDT
Chain of Ubiquitin carboxyl-terminal hydrolase 1 (Homo sapiens) (O94782 whole entry, looked up): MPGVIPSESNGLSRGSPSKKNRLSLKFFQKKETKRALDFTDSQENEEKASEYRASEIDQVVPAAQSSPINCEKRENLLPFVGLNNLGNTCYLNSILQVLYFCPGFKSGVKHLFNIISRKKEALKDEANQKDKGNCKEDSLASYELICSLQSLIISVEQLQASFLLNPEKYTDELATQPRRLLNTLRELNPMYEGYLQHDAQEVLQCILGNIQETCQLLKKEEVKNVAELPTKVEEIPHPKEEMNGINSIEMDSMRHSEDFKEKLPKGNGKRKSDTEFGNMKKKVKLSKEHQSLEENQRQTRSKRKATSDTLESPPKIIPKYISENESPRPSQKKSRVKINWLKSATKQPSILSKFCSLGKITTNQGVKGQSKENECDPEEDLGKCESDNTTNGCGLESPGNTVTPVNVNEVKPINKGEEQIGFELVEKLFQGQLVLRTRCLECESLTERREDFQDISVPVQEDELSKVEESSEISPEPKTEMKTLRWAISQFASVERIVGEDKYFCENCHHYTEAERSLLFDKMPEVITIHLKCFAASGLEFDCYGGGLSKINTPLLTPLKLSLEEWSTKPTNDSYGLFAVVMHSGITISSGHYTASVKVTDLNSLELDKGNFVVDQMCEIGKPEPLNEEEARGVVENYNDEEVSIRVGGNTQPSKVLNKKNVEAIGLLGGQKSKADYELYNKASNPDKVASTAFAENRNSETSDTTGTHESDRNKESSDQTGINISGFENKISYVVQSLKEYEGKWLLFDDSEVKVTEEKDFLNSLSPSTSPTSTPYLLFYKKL
Chain of Cytochrome P450 2C9 (Homo sapiens) (P11712 whole entry, looked up): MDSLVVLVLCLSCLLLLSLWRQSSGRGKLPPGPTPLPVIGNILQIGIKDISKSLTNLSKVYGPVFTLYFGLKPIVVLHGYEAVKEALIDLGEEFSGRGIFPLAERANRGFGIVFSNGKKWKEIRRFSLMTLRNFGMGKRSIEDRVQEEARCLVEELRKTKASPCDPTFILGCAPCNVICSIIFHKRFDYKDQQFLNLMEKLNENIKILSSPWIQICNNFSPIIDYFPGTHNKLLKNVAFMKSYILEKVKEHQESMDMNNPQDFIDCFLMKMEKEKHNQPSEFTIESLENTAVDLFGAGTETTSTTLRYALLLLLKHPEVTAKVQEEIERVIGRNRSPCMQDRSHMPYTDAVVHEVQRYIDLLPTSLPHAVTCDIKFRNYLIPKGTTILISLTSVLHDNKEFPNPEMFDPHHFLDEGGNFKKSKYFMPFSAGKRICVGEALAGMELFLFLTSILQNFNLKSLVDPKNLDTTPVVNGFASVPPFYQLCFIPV

On to `FC(F)(F)c1ccccc1-c1cc(NCc2cccs2)ncn1`, for which the activity change, negative = inhibition in [1] is -3.47%; in experiment [3] it was -14.8%. Further, the figures for the Potency in experiment [2], in experiment [5] and in experiment [6] were 3.98 µM (active), more than 46 µM and more than 46 µM, respectively. The activity, negative = inhibition in experiment [4] is 5.97%. Besides, the Potency entry in experiment [7], in experiment [8], in experiment [9] and in experiment [10] was “inactive” each time. Besides, the result in [11] was inactive.

As for `CCNc1ncc2nc(C)c(=O)n(CCOC)c2n1`, the Potency is more than 11.4 µM in experiment [12], more than 9.22 µM in experiment [5] and more than 46 µM in experiment [6]. Also, the activity change, negative = inhibition in experiment [1] is -1.39%; in [3] it was 13.7%. In addition, in [4], the activity, negative = inhibition is -7.84%. The Potency entry in experiment [7], in experiment [8], in [9] and in experiment [10] was “inactive” each time. In addition, the outcome in experiment [11] was inactive.

`COc1ccc(CNc2ncncc2-c2ccc(N(C)C)cc2)c(OC)c1`: the Potency in experiment [12] was more than 11.4 µM; in experiment [2], 0.631 µM (active); in [5], more than 46 µM; in [6], more than 46 µM; in experiment [13] it was 0.199 µM (active); in experiment [15], 1.58 µM (active). Besides, the figures for the activity change, negative = inhibition in experiment [1] and in experiment [3] were -8.89% and 1.33%, respectively. Also, the activity, negative = inhibition in [4] was 0.205%. For the same compound, the Potency result in [7], in [14] and in [9] was “inactive” each time. In experiment [11], the result was inactive.

Take `N#Cc1ccccc1-c1ccc2ncnc(NCCN3CCOCC3)c2c1`: the Potency was more than 11.4 µM in [12], 10 µM (active) in [2], more than 46 µM in experiment [5] and more than 46 µM in experiment [6]. Moreover, the activity change, negative = inhibition in [1] was 1.67%; in experiment [3], -6.3%. The Potency entry in [7], in [8], in experiment [14], in [9] and in experiment [10] was “inactive” each time. Further, the result in [11] was inactive.

For `CN(C)C(=O)c1ccc(-c2ccc3ncnc(N4CCNCC4)c3c2)cc1`, the values for the Potency in [12] and in experiment [6] were more than 11.4 µM and more than 46 µM, respectively. The activity change, negative = inhibition in [1] was -26.4%; in experiment [3], 4.61%. In addition, the Potency entry in experiment [2], in experiment [7], in experiment [8], in experiment [9] and in experiment [10] was “inactive” each time. Moreover, in [4], the activity, negative = inhibition is -3.14%. Besides, the result in [11] was inactive.

As for `COc1ccc2[nH]cc(CCNc3cc(-c4c(C)noc4C)ncn3)c2c1`, the Potency in experiment [12] is more than 11.4 µM; in experiment [6] it was more than 46 µM. In addition, the activity change, negative = inhibition in experiment [1] is 8.05%; in [3] it was 0.421%. Besides, in [4], the activity, negative = inhibition is -0.948%. Also, the Potency result in experiment [7], in experiment [8], in experiment [9] and in [10] was “inactive” throughout. In addition, the result in experiment [11] was inactive.

Consider `CNc1ncnc2ccc(-c3cccc(OC)c3)cc12`, for which the Potency was more than 11.4 µM in experiment [12]; 0.501 µM (active) in experiment [2]; more than 46 µM in [5]; more than 46 µM in experiment [6]; 0.501 µM (active) in [16]; 0.282 µM (active) in experiment [9]. Moreover, the activity change, negative = inhibition in experiment [1] was -19.8%. The activity, negative = inhibition in [4] is -20.2%. Further, the Potency result in [7], in experiment [8] and in experiment [10] was “inactive” in each case. The outcome in [11] was inactive.

These data come from PubChem BioAssay (NCATS).
